We go through four molecules from the supplement of paper PMC13380429.

Values without a mark were called inactive.

The assay deals with Vero E6 infected with SARS-CoV-2. The experiment in a line: inhibition of SARS-CoV-2 cytopathic effect; higher = more antiviral protection, active = above 15. Particulars: 10000 nM; 48 h. For orientation: Damage to the host cells serves as the signal in cytopathic effect assays.
With `Nc1ncnc2c1c(-c1cnc3[nH]ccc3c1)nn2C1CCCC1`, the “inhibition of SARS-CoV-2 cytopathic effect” value (“inhibition” below) was -16.5%.

For `CCCCC/C=C\C/C=C\C/C=C\C/C=C\CCCC(=O)Nc1ccc(O)cc1`, the “inhibition” value was -4.16%.

For `CCCC(C)NC(=O)c1ccc(Cl)c(Cl)c1` (centres undefined), the “inhibition” value was -1.56%.

As for `CC(C)C[C@@H](N)C1(c2ccc(Cl)cc2)CCC1`, the “inhibition” value is -7.34%.
